According to PubChem BioAssay AID488943 (Broad Institute, 2010):
Potency and affinity values are given separately. A number with no mark means an inactive call.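 Rule for the calls: active = compounds with a fitted half-maximal inhibitory dose at or below ten times their top tested dose; inconclusive = flat curve at 30 to 70% inhibition, or poor fit; inactive = the rest.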

Assay: fluconazole resistance reversal in C. albicans, dose response, CaCi-2 strain, Alamar Blue, dry powder, set 4 (AID 488943)
Settings: C. albicans CaCi-2 (fluconazole-resistant clinical isolate) + fluconazole, Alamar Blue growth, 48 h; series mostly up to 6 µM; activity change, negative = inhibition: at the top concentration

Structure (SMILES)	activity change, negative = inhibition [%]
CCCCNC(=O)N1CCN(c2ccnc3cc(Cl)ccc23)CC1	1.3
O=C(C1CC1)N1CCN(c2ccnc3cc(Cl)ccc23)CC1	-28.7
COc1cccc2c(N3CCN(C(=O)c4ccc(Cl)cc4)CC3)cc(C)nc12	10.9
O=C(c1ccc(Cl)cc1)N1CCNCC1	13.3
CC(C)C(=O)N1CCN(c2ccnc3cc(Cl)ccc23)CC1	-14.5
O=C(c1ccc(Cl)cc1)N1CCN(c2ccncc2)CC1	-18.9
CCCC(=O)N1CCN(c2ccnc3cc(Cl)ccc23)CC1	-28.2
COc1cccnc1N1CCN(C(=O)c2ccc(Cl)cc2)CC1	-19.6
O=S(=O)(c1ccc(Cl)cc1)N1CCN(c2ccnc3cc(Cl)ccc23)CC1	-10.1
O=C(c1ccc(Cl)cc1)N1CCN(c2ccnc3ccccc23)CC1	-24.1
Cc1cc(N2CCN(C(=O)c3ccc(Cl)cc3)CC2)c2ccccc2n1	6.08
COCCC(=O)N1CCN(c2ccnc3cc(Cl)ccc23)CC1	-13.7
O=C(c1ccc(Cl)cc1)N1CCN(c2cc(C(F)(F)F)nc3ccccc23)CC1	10.5
Cc1cccc(N2CCN(C(=O)c3ccc(Cl)cc3)CC2)n1	-9.45
O=C(c1ccc(Cl)cc1)N1CCN(c2cccc(C(F)(F)F)n2)CC1	-5.41
O=C(c1ccc(Cl)cc1)N1CCCN(c2ccnc3cc(Cl)ccc23)CC1	-25.6
